In PubChem BioAssay AID2284424 (EPA ToxCast):
Activity calls are given as the source filed them. The calls were made as follows: active = hit-call score of the fitted dose curve at least 0.9, where 1 is the maximum; inactive = score below 0.9.

test system: SRY-box transcription factor 2 (SOX2) Protein Expression, SOX2 (gene 6657); assay: CCTE_Deisenroth_DEVTOX-GLR_Ecto_SOX2: CCTE's DevTox GLR-Ecto Assay Evaluation of SRY-box transcription factor 2 (SOX2) Protein Expression, Deisenroth Lab
Description: CCTE_Deisenroth_DEVTOX-GLR_Ecto assay is a cell-based, multiplex-readout assay that uses RUES2-GLR, a human pluripotent cell line, with measurements taken at 48 hours after chemical dosing in a 384-well microplateCCTE_Deisenroth_DEVTOX-GLR_Ecto_SOX2 is 1 of 4 assay components calculated from the CCTE_Deisenroth_DEVTOX-GLR_Ecto assay and it measures an the percentage of cells in an ectoderm state. Using a type of inducible fluorescent protein reporter, gain-of-signal activity can be used to understand changes in gene expression with fluorescent microscopy. The percentage of SOX2+ cells are determined by calculating the number of SOX2+ cells divided by the cell count. To generalize the intended target to other relatable targets, this assay component is annotated to the transcription factor intended target family, where the subfamily is SRY-related HMG-box.Data from the assay component CCTE_Deisenroth_DEVTOX-GLR_Ecto_SOX2 was analyzed as 1 assay endpoint. The endpoint is the percent change in SOX2+ cell population relative to the 0.2% DMSO control in the CCTE_Deisenroth_DEVTOX-GLR_Ecto assay. Furthermore, this assay endpoint can be referred to as a primary readout, because this assay has produced multiple assay endpoints where this one serves as a measure of ectoderm differentiation.
All assay protocols are aligned to the DevTox GLR-Endo assay workflow. Cells are seeded into 384-well microplates for 24 hours prior to initiating differentiation in defined media for a total duration of 48 hours. A total of two chemical exposures are administered in 24-hour intervals during the 48-hour differentiation period. At the assay termination point, cells are fixed and stained with a fluorescent dye demarcating the nucleus. High-content imaging is used to acquire brightfield and fluorescent channel images across 5 fields per well. Cell identification and mean biomarker fluorescence intensities are calculated with image analysis software to determine the total cell counts for viability assessment and the biomarker expression frequency for each lineage-dependent assay. A typical experimental design tests a 10-point concentration series (1 nM - 200 uM) for 28 compounds in single technical replicate. Assay plate controls include non-differentiated pluripotent cells (baseline control), lineage-specific differentiated cells (differentiation control), and DMSO solvent exposed differentiated cells (solvent control). Experiments typically comprise a minimum of four experimental replicates (n=4).

Row | SMILES | outcome | AC50
1 | O=C1CCC(N2C(=O)c3ccccc3C2=O)C(=O)N1 (stereo unspecified) | inactive | –
2 | CC1=C(/C=C/C(C)=C/C=C/C(C)=C\C(=O)O)C(C)(C)CCC1 | – | 5.86 µM (active)
3 | CC1(C)S[C@@H]2[C@H](NC(=O)Cc3ccccc3)C(=O)N2[C@H]1C(=O)O | inactive | –
4 | CC/C(=C(/CC)c1ccc(O)cc1)c1ccc(O)cc1 | inactive | –
5 | O=C1NC(=O)C(c2ccccc2)(c2ccccc2)N1 | inactive | –
6 | Nc1cccc2c1C(=O)N(C1CCC(=O)NC1=O)C2=O (stereo unspecified) | inactive | –
7 | CN(Cc1cnc2nc(N)nc(N)c2n1)c1ccc(C(=O)N[C@@H](CCC(=O)O)C(=O)O)cc1 | – | 0.106 µM (active)
8 | O=c1[nH]cc(F)c(=O)[nH]1 | – | 9.11 µM (active)
9 | CC1=C(/C=C/C(C)=C/C=C/C(C)=C/C(=O)O)C(C)(C)CCC1 | – | 0.471 µM (active)
10 | CC(=O)Nc1ccc(O)cc1 | inactive | –
11 | CC(C)(c1ccc(O)cc1)c1ccc(O)cc1 | inactive | –
12 | Nc1nc2ncc(CNc3ccc(C(=O)N[C@@H](CCC(=O)O)C(=O)O)cc3)nc2c(=O)[nH]1 | inactive | –
13 | O=C1NS(=O)(=O)c2ccccc21 | inactive | –
14 | CCN(CC)CCNC(=O)c1c(C)[nH]c(/C=C2\C(=O)Nc3ccc(F)cc32)c1C | inactive | –
15 | CCCC(CCC)C(=O)O | inactive | –
16 | CS(=O)(=O)OCCCCOS(C)(=O)=O | – | 21 µM (active)
